Source: PubChem
Fluor 339 460 – intrinsic fluorescence of library compounds, ex339/em460 – biochemical, MLSMR library, data from DPM-DC assay, artefact control, profiling panel | compound autofluorescence, ex339/em460 nm, NADH buffer; stronger effect = higher value; 1 = no-compound wells, NADH background | fluorescence fold increase at 10 µM | 65,000 compounds, 5.5% hits | AID 709, 2007;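 active = at 10 µM, mean starting fluorescence two-fold or more over control wells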;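 note: signal is the first read of a kinetic run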
MK inhibit – S. pneumoniae MK inhibitors, primary screen, biochemical, PK/LDH-coupled NADH absorbance. mevalonate kinase [Streptococcus pneumoniae D39]. 65,000 compounds, 0.48% hits. purified MK, PK/LDH-coupled NADH absorbance 340 nm. inhibition, % at 10 µM;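 active = ranked among the strongest by inhibition in the single 10 µM screen, a fixed top-ranked set picked for dose follow-up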
Spn PMK inh – S. pneumoniae PMK inhibitors, primary screen, biochemical, mevalonate pathway, pilot trial included. AID 539, 2006. purified PMK, PK/LDH-coupled NADH absorbance 340 nm. 65,000 compounds, 0.49% hits. inhibition, % at 10 µM;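 active = top-ranked compounds by inhibition in the single 10 µM screen, taking a fixed number of the strongest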
NADH enzymes – inhibitors of PK/LDH coupling enzymes, profiling panel, artefact control, biochemical, MLSMR library. coupled PK/LDH NADH assays, four targets. AID 774, 2007. 65,000 compounds, 0.02% hits. IC50, µM (doses to about 10 µM);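 active = single-dose screening hits from any of four coupled enzyme assays that gave an IC50 when retested across doses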;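 note: the DPM-DC format reads NADH fluorescence rather than 340 nm absorbance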
A340 absorber – compound light absorbance at 340 nm, profiling panel, artefact control, biochemical, MLSMR library, data from PS, PMK, MK assays. 65,000 tested, under 10 active. compound absorbance at 340 nm, fold over control. fold change at 10 µM;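 active = at 10 µM dose, initial 340 nm absorbance at least 2 fold that of control wells; inactive = change under 2 fold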;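 note: initial absorbance extrapolated from kinetic A340 decline of NADH oxidation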
Spn DPM-DC inh – S. pneumoniae DPM-DC inhibitors, primary screen, biochemical, PK/LDH-coupled NADH fluorescence | purified DPM-DC | diphosphomevalonate decarboxylase (Streptococcus pneumoniae D39) | 65,000 compounds, 0.49% hits | calls only at 10 µM;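 active = the 320 compounds with the highest percent inhibition in the single-dose primary screen, excluding strongly autofluorescent ones, cut at about 32% in these data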;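 note: kinetic rate of NADH fluorescence loss reporting ADP formed by the decarboxylase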
A number is an active result; n = inactive; x = no result given; + = active, no number. Sampled rows, rich in hits. Any-hit rate of the full collection: about 6.5%.

SMILES	Fluor 339 460	MK inhibit	Spn PMK inh	NADH enzymes	A340 absorber	Spn DPM-DC inh
O=C(c1cncc(Br)c1)N1CCN(c2ccc(N3CCOCC3)nn2)CC1	2.1	n	n	n	n	x
CCOC(=O)C1=C(C)NC(C)=C(C(=O)OCC)C1c1cc2ccc(C)cc2[nH]c1=O	2.2	n	n	n	n	+
Cc1c(-c2ccc(F)cc2)nc(N)c(C#N)c1-c1ccco1	2.4	n	n	n	n	n
Cc1cc2n(n1)C(c1c[nH]c3ccccc13)Nc1ccccc1-2 (stereo not given)	2.4	n	n	n	n	n
Cc1cccc2cc(C#N)c(NCCNC(=O)NC3CCCCC3)nc12	2.1	n	n	n	n	n
O=c1nc(-c2ccccc2)c2cc(Cl)ccc2[nH]1	3.1	n	n	n	n	n
COc1ccc(-c2csc(NCc3ccco3)n2)cc1C	n	n	n	n	n	n
COc1ccc(OC)c(-c2cc(C(=O)Nc3cc(C)on3)no2)c1	2.8	n	n	n	n	n
O=C(c1ccco1)N1CCN(S(=O)(=O)c2cccc(C(F)(F)F)c2)CC1	n	n	n	n	n	n
c1ccc2nc(N3CCOCC3)c(N3CCOCC3)nc2c1	n	n	n	n	n	n
COc1ccc(OC)c(NC2c3ccccc3C(=O)N2c2cccnc2)c1 (stereo not given)	n	n	n	n	n	n
CCOC(=O)C(C)n1cnc2c(nnn2Cc2ccc(C)cc2)c1=O (stereo not given)	n	n	n	n	n	n
Cc1oc2c(C)c3oc(=O)c4c(c3cc2c1C)CCCC4	n	n	n	n	n	n
O=c1[nH]c(CN2CCC(c3nc4ccccc4s3)CC2)nc2sc3c(c12)CCC3	n	n	n	n	n	n
CCOC(=O)c1oc2cc(O)ccc2c(=O)c1-c1ccccc1OC	n	n	n	n	n	n
O=C(CN(C(=O)c1cc2c(s1)CCC2)C1CCCC1)NCc1cccs1	n	n	n	n	n	n
CC1(C)CC(=O)C2=C(C1)N(CCN1CCOCC1)C1=C(C(=O)CC(C)(C)C1)C2c1cccc(F)c1	4.8	n	n	n	n	x
Cc1cccc(NS(=O)(=O)c2ccc(Oc3ccccc3)cc2)n1	2.9	n	n	n	n	n
COCCNC(=O)C(c1ccc(C)o1)N(C(=O)c1snc(C(N)=O)c1N)c1cc(C)cc(C)c1 (stereo not given)	2.1	n	n	n	n	n
Cc1[nH]nc2c1C(c1cccc(O)c1)C1=C(CC(C)(C)CC1=O)N2 (stereo not given)	5	n	n	n	n	x
CCNc1nc(N)nc(Oc2ccc(OCCOc3ccc(Cl)cc3Cl)nn2)n1	n	n	n	n	n	n
Cc1ccc2c(c1)-c1ccccc1S(=O)(=O)N2	3.7	n	n	n	n	x
CC(=O)Nc1ccccc1C(=O)N1CC(C)OC(C)C1 (stereo not given)	n	n	n	n	n	n
COc1ccc(-c2ncc3ccccn23)cc1	3.2	n	n	n	n	x
CCN(CC)S(=O)(=O)c1cccc2c(N(C)C)cccc12	n	n	n	n	n	n
SMILES	Fluor 339 460	MK inhibit	Spn PMK inh	NADH enzymes	A340 absorber	Spn DPM-DC inh
Cc1ccc2cc3cc(C(=O)NCCCN4CCc5ccccc5C4)oc3nc2c1	5.1	n	n	n	n	x
COc1ccc2nc(NCc3ccccc3)[nH]c2c1	n	n	n	n	n	n
O=c1cc(NCCO)c2ccccc2o1	n	n	n	n	n	n
Clc1ccc2nc3ccccn3c2c1	2.2	n	n	n	n	x
CCN1C2=C(C(=O)CCC2)C(c2ccc(O)c(Br)c2)C2=C1CCCC2=O	2.1	n	n	n	n	x
O=C(NCc1ccccc1)NC1CC2CCC(C1)N2Cc1ccco1 (stereo not given)	n	n	n	n	n	n
Cc1cc2n(n1)C(c1cn(-c3ccccc3)nc1C)Nc1ccccc1-2 (stereo not given)	2.1	n	n	n	n	n
